SW480 rerep: inducers of DNA re-replication in SW480 colon cancer cells | SW480 DNA re-replication, Hoechst DNA content imaging, 48 h | Potency, µM (highest dose often 46.1 µM), for inactives: at the top dose re-replication activation, most hits filed as activators | actives 1.8% (n = 340,000); note: % of control where 0% means no effect; nearly all actives have a fitted effect of over 55% in size
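First, 250 cells per well were seeded. Next, compound or vehicle (23 nL) was pinned in, plates sat 48 hr at 37 C. Finally Hoechst was added for 40 min before fluorescence scanning.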
A-T KAP1 phos: candidate therapy for ataxia-telangiectasia. Potency, µM (doses to about 57.5 µM), inactives show at the highest dose activation, actives largely listed as activators. F2112 A-T fibroblasts, KAP-1 phosphorylation AlphaLISA; neocarzinostatin DNA damage 30 min before lysis. actives 0.19% (n = 320,000); note: % of control where 0% means no effect; nearly all actives have a fitted effect of over 45% in size
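ATM-like activity read as KAP-1 phosphorylation via AlphaLISA donor/acceptor antibody pairs after lysis and 6 hr at 25C. Cells were ATM-null patient fibroblasts (F2112, hTERT), dosed 60 min, then exposed to the DSB inducer NCS for 30 min.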
p53 reactivation: restores transcriptional activity of mutant p53. Potency, µM (doses to about 92.2 µM), without a hit: top-dose activity change, positive = activation, most hits filed as activators. actives 0.063% (n = 320,000). H1299 p53-A138V BP100-luciferase reporter, luminescence, 24 h; note: % of control where 0% means no effect; nearly all actives have a fitted effect of over 45% in size
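H1299 (p53-null), stable ts p53-A138V + BP100-Luc; 1000 cells/well, Opti-MEM/10% FBS; cpd 4 pt, 1:5; 24 h, 37 deg C, 5% CO2; detection reagent 10 min RT; luminescence.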
ELG1 genotoxic: induces genotoxicity in HEK293T cells with luciferase-tagged ELG1. Potency, µM (series often up to 46 µM), without a hit: at the top dose activity change, positive = activation, usual class: activators. HEK293T ELG1-luciferase reporter, luminescence, 16 h. actives 1.3% (n = 330,000); note: % of control where 0% means no effect; nearly all actives have a fitted effect of over 60% in size
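DMSO vehicle served as control against compound-treated ELG1-luciferase HEK293T cells; exposure lasted 16 hr at 37 °C and 5% CO2, followed by ONE-Glo luminescence detection after 30 min.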
MCF10A rerep: inducers of DNA re-replication in MCF 10A breast cells; MCF 10A DNA re-replication, Hoechst nuclear intensity, 48 h; Potency, µM (highest dose often 46.1 µM), for inactives: top-dose activity, positive = re-replication, hits mostly activators; actives 2.9% (n = 350,000); note: % of control where 0% means no effect; nearly all actives have a fitted effect of over 50% in size
ELG1 DNA repair: inhibitors of ELG1-dependent DNA repair in HEK293T cells | HEK293T ELG1-luciferase reporter, luminescence, 16 h; DNA damage induced by 5-fluorouridine | Potency, µM (titrated, usually from 46.1 µM), for the others: at the top dose activity change, negative = inhibition, usual class: inhibitors | actives 2.3% (n = 330,000) | AID 504467; note: % is set by controls: 0 for no effect and ±100 for the full control effect; nearly all actives have a fitted effect of over 55% in size
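HEK293T cells expressing luciferase-tagged ELG1 (2,000/well) received 5-Fluorouridine plus compound or DMSO for 16 hr at 37 °C. Luciferase was read by ONE-Glo luminescence after 30 min at room temperature.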
* = called active by the depositor; ? = inconclusive; · = no result given. An excerpt weighted towards active compounds, which were near 7.1% of everything screened. Calls come from the whole dose curve; as a rule, active = well fitted curve in the direction sought with a large enough effect; inconclusive = small, poorly fitted or top-dose-only effect, or another doubt; inactive = no such curve, though single readings can be large; an effect the other way counts as inactive or inconclusive. Potency is the fitted concentration of half-maximal effect.

SMILES	SW480 rerep	A-T KAP1 phos	p53 reactivation	ELG1 genotoxic	MCF10A rerep	ELG1 DNA repair
CCOC(=O)N1CCC(NC(=O)c2ccc3c(c2)N(Cc2ccccc2)CCS3)CC1	-1%	-6%	1%	-22%	4%	15µM*
COc1ccc(Cn2c(=O)[nH]c3cc(C(=O)N4CCN(c5ccccc5OC)CC4)ccc3c2=O)cc1	?	0%	-4%	-28%	13%	21µM*
COc1cc(C(=S)N2CCCC2)cc(OC)c1OC	-20%	-3%	3%	3%	3.7µM*	?
COc1ccc(C2=NOC(C(=O)NCc3ccc(F)cc3)C2)cc1OC (stereo not given)	2.1µM*	-4%	-7%	20%	1.6µM*	10%
COC(=O)c1[nH]c2ccc(Br)cc2c1NC(=O)CN1CCCc2ccccc21	?	-7%	0%	0%	?	8.2µM*
COc1ccc(C2=CC(c3ccc(OC)c(OC)c3)n3nnnc3N2)c(OC)c1 (stereo not given)	?	6%	-4%	-2%	18%	?
CCCCCCCCCCCCCCCC[n+]1ccc(/C=N/O)cc1	21µM*	3%	-4%	-9%	2.6µM*	?
Cc1cc(N/N=C/c2cccc(Cl)c2)nc(-n2nc(C)cc2C)n1	?	-4%	-7%	-11%	?	16µM*
CCOC(=O)c1ccc(NC(=O)C2(c3ccc(Cl)cc3)CCCC2)cc1	-18%	1%	-3%	-2%	-4%	-11%
CCOC(=O)N1CCC(NC(=O)CSCc2nc(-c3ccccc3Cl)oc2C)CC1	-7%	-2%	-2%	-7%	7%	?
COc1ccc(C(C)(C)C)cc1NC(=O)COC(=O)C1=NNC(=O)CC1	0%	-5%	-2%	2%	-1%	9%
Cc1ccccc1OCC(=O)Nc1ccc2c(c1)OCCO2	1%	-9%	16%	?	0%	?
CCN(Cc1ccccc1)S(=O)(=O)c1c(C)[nH]c(C)c1C(=O)N1CCCC1	-24%	6%	-6%	2%	0%	24%
O=C(Nc1ncc(Cc2ccccc2Cl)s1)c1ccc([N+](=O)[O-])cc1	0%	9%	-5%	7%	?	-38%
C=CCN(C(=O)C1CSC2(C)CCC(=O)N12)c1nc(-c2ccccc2)cs1 (stereo not given)	14%	·	-4%	18µM*	28%	?
CN1C(=O)CSc2ccc(NC(=O)N3CCN(c4ccccn4)CC3)cc21	-6%	2%	-15%	0%	-39%	?
CC(=O)Nc1ccc(SCCC2CCCCN2C)cc1 (stereo not given)	-6%	9%	6%	2%	-1%	14%
CC(C)=CC(=O)N1CCCC(N2CCN(c3ccccc3C)CC2)C1 (stereo not given)	2%	4%	7%	-6%	3%	5%
Cc1cc(C)n2nc(SCC(=O)N(CCC#N)c3ccccc3F)nc2n1	-4%	4%	8%	1%	-6%	9%
COc1cccc(C(=O)NC2CC3CCCC(C2)N3CC(=O)Nc2ccccc2C(F)(F)F)c1 (stereo not given)	16µM*	-5%	0%	-39%	?	?
CCOC(=O)c1c(NC(=O)/C=C/c2ccc3c(c2)OCO3)sc(C)c1CC	2%	5%	-6%	3%	8.2µM*	-1%
COC(=O)c1scc(C#N)c1N/N=C(\C#N)S(=O)(=O)c1ccc(Cl)cc1	-10%	-6%	-5%	-11%	13µM*	?
C=C1C(=O)O[C@H]2[C@H]1[C@@H](O)CC(=C)[C@@H]1CC(=O)[C@@H](C)[C@H]21	4.6µM*	-3%	-19%	2%	12µM*	-14%
Cc1ccc(C)c(Oc2coc3cc(O)ccc3c2=O)c1	11%	3%	-2%	0%	-3%	8%
CC(C)c1ccc(-n2nnnc2SCC(=O)NC2CC2)cc1	-10%	6%	27%	3%	3%	6%
SMILES	SW480 rerep	A-T KAP1 phos	p53 reactivation	ELG1 genotoxic	MCF10A rerep	ELG1 DNA repair
Cc1cc(N2CCOCC2)nc2ccc(NC(=S)N3CCCCC3C)cc12 (stereo not given)	18µM*	1%	13%	-7%	15µM*	?
COc1ccc(-c2cn3ccc4ccccc4c3n2)cc1	?	·	28µM*	1.2µM*	10%	?
O=C(CO/N=C/c1ccccc1OC(F)F)N1CCc2ccccc21	2%	3%	-1%	-1%	-2%	9%
CC(=O)c1ccc(NC(=O)CCc2nnc3ccc(N4CCC5(CC4)OCCO5)nn23)cc1	15%	5%	?	?	2%	?
COc1ccc(OC)c(C2C=C(c3ccc(C)c(C)c3)Nc3nnnn32)c1 (stereo not given)	7.3µM*	-2%	0%	4%	?	-10%
CCNc1ccc2noc3c2c1C(=O)c1ccccc1-3	6%	4%	-6%	5%	?	-11%
CCOc1ccc(NC(=O)Nc2cc(C(C)C)c(O)cc2C)cc1	2%	0%	2%	-5%	10%	?
COc1ccc(NC(=O)COC(=O)c2cccc(S(=O)(=O)N(C)C)c2)cc1	-4%	-8%	6%	1%	2%	0%
COc1cc(NC(=O)COC(=O)c2[nH]c(C)c(C(C)=O)c2C)cc(OC)c1	-3%	1%	-1%	-2%	-4%	7.3µM*
Cc1ccc(Cn2cccc(-c3nc4ccccc4s3)c2=O)cc1	?	28µM*	4%	6%	?	?
c1ccc2c(CCNc3ncnc4nc[nH]c34)c[nH]c2c1	?	10%	?	-6%	?	6.5µM*
CC1CCC/C(=C\Nc2ccc(O)cc2)C1=O (stereo not given)	-1%	19%	25%	18µM*	5%	?
O=c1cc(-c2ccccc2)c2ccc(O)c(CN3CCCCC3)c2o1	-1%	0%	-6%	-3%	?	8%
CCOc1ccc(NC(=O)c2cc(C3CC3)nc3c2cnn3C(C)C)cc1OC	-3%	3%	-20%	-1%	?	?
Cc1ccc(S(=O)(=O)NCc2ccccc2)cc1C(=O)NC1CCC(C)CC1 (stereo not given)	-4%	0%	10%	?	1%	?
Cc1nc2ccc(NC(=O)c3cncc(Br)c3)cc2s1	-17%	-20%	5%	-6%	2%	23µM*

Compound activity from PubChem.
